RPL19A-GFP yeast = RPL19A-GFP expression modulators in yeast, primary screen, cell-based, S. cerevisiae, multiplex flow cytometry, MLPCN; S. cerevisiae RPL19A-GFP strain, 3 h; hits give low values; percent response vs DMSO, % at 10 µM; hit rate 0.3% among 330,000; AID 2025, 2009;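 active = percent response vs DMSO below 50%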;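 also: median channel GFP fluorescence of the barcoded RPL19A-GFP strain; lower means less RPL19A-GFP as with rapamycin TOR inhibition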
AGP1-GFP MLPCN = modulators of AGP1-GFP expression in yeast TOR pathway, primary screen, cell-based, multiplex flow cytometry, S. cerevisiae, MLPCN library; 3 h; GFP as percent of DMSO wells; GFP response vs DMSO, % at 10 µM; hit rate 0.02% among 320,000; AID 2066, 2009;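 active = GFP response relative to DMSO above a set limit, near screen average plus 3 SD, cut at about 150% in these data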;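 also: median GFP channel fluorescence of the gated AGP1 strain per well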
MEP2 TOR yeast = modulators of MEP2-GFP levels in yeast, primary screen, S. cerevisiae, multiplex flow cytometry, MLPCN library. S. cerevisiae MEP2-GFP strain, 3 h; 100% = DMSO control level. GFP response vs DMSO, % at 10 µM. hit rate 0.51% among 330,000;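 active = GFP response versus DMSO above a set limit, roughly screen mean plus 3 SD, cut at about 180% in these data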;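 also: median GFP fluorescence of the barcode-gated MEP2-GFP cells per well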
LAP4-GFP MLPCN = modulators of LAP4-GFP expression in yeast, primary screen, S. cerevisiae, multiplex flow cytometry, MLPCN library; GFP response vs DMSO, % at 10 µM; 3 h; median GFP as percent of DMSO wells; hit rate 0.34% among 320,000;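 active = GFP response vs DMSO above a set limit, about the screen mean plus 3 SD, cut at about 150% in these data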
CIT2 TOR yeast = modulators of CIT2-GFP expression in yeast, primary screen, S. cerevisiae, GFP fusion, multiplex flow cytometry, MLPCN library; S. cerevisiae CIT2-GFP strain, 3 h; 100 means same as DMSO wells; GFP response vs DMSO, % at 10 µM; hit rate 0.065% among 320,000;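 active = GFP response relative to DMSO above a set limit, near the screen mean plus 3 SD, cut at about 150% in these data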;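 also: ratio of well median GFP fluorescence to mean of DMSO wells on the plate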
LAP4 cherry2 = LAP4-GFP expression modulators in yeast, confirmation, cell-based, second cherry pick, flow cytometry | shares compounds with LAP4-GFP MLPCN | S. cerevisiae LAP4-GFP strain, 3 h | GFP response vs DMSO, % at 10 µM | hit rate 20% among 590 | AID 2621, 2010;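 active = GFP signal as percent of the solvent control above about 150%, meaning raised reporter expression, limit read from the data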
MEP2 cherry2 = modulators of MEP2-GFP levels in yeast, confirmation, S. cerevisiae, flow cytometry GFP, second cherry picks; GFP response vs DMSO, % at 10 µM; S. cerevisiae MEP2-GFP strain, 3 h; hit rate 10% among 590; shares compounds with LAP4-GFP MLPCN;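 active = GFP signal above 150% of the solvent control wells, that is a rise of more than half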;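 also: median channel GFP fluorescence of all gated yeast cells per well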
RPL19A-GFP pick2 = RPL19A-GFP modulators in TOR pathway yeast, confirmation, cell-based, S. cerevisiae, flow cytometry, second cherry pick | hit rate 3% among 590 | shares compounds with LAP4-GFP MLPCN | S. cerevisiae RPL19A-GFP strain, 3 h; hits give low values; 100% means same as DMSO wells | GFP response vs DMSO, % at 10 µM | AID 2623, 2010;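 active = under 65% GFP response relative to DMSO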;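 also: median GFP channel fluorescence per well over the all cells gate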
CIT2 GFP CP2 = modulators of CIT2-GFP expression in yeast, confirmation, flow cytometry, second cherry pick, single plex; AID 2624, 2010; shares compounds with LAP4-GFP MLPCN; GFP response vs DMSO, % at 10 µM; S. cerevisiae CIT2-GFP strain, 3 h; DMSO control wells read 100%; hit rate 8% among 590;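 active = GFP response vs DMSO above about 150%, limit read from the data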;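 also: median green fluorescence per well over all gated yeast cells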
AGP1 GFP CP2 = AGP1-GFP expression modulators, hit retest, confirmation, cell-based, flow cytometry, S. cerevisiae, cherry pick set 2; shares compounds with LAP4-GFP MLPCN; AID 2643, 2010; percent response vs DMSO, % at 10 µM; 590 tested, under 10 active; S. cerevisiae AGP1-GFP strain, 3 h;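 active = over 150 percent of DMSO response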;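 also: median GFP channel fluorescence over all cells without mother daughter split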
Yeast autofluor = compound autofluorescence in yeast s288c, dose response, artefact control for yeast TOR pathway GFP screen, s288c strain | shares compounds with LAP4-GFP MLPCN | S. cerevisiae s288c, 520 nm autofluorescence, flow cytometry, 3 h; hits give high values; zero means same as solvent-only cells | fluorescence change (kMESF span) at 33 µM | 610 tested, under 10 active | AID 2757, 2010;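 active = fluorescence span over the dose series, or activity score, above about 33, limit read from the data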
s288c autofl DR = autofluorescence of compounds in yeast s288c, dose response, artefact control for yeast TOR pathway GFP screen, primary hits, KU SAR, s288c parental; 110 tested, under 10 active; AID 488829, 2010; fluorescence change (span) at 33 µM; shares compounds with LAP4-GFP MLPCN; S. cerevisiae s288c parental, compound autofluorescence, flow cytometry, 3 h;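 active = fluorescence change span, or the activity score built from it, above 25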
TORC1 bypass gr = wild-type yeast growth inhibition sparing TORC1 bypass cells, mechanism study for yeast TOR pathway GFP screen, BY4741 wild type, TORC1 bypass strain; shares compounds with LAP4-GFP MLPCN; S. cerevisiae BY4741 spot growth rating, 48-72 h; hits give low values; growth rating (0-3) at 30 µM; 120 tested, under 10 active; AID 504456, 2011;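 active = growth rating at most 1 for wild type yeast while the TORC1 bypass strain still grows fully, rated 3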
Large screens that a line does not name were inactive (follow-up assays come after a bar, where shown). Rows were chosen to be rich in hits. Some 0.92% of all compounds tested hit in one or more screens of this group.

N#C/C(=C/c1ccc(N2CCCCC2)o1)c1cccc(F)c1	LAP4-GFP MLPCN 152 | LAP4 cherry2 inactive | MEP2 cherry2 inactive | RPL19A-GFP pick2 inactive | CIT2 GFP CP2 inactive | AGP1 GFP CP2 inactive
CC1=NNC(=O)/C1=C\c1cn(-c2ccccc2)nc1-c1ccccc1	LAP4-GFP MLPCN 197.6 (no result: CIT2 TOR yeast) | Yeast autofluor inactive
Oc1ccc(/C=N/Nc2ncc(Cl)cc2Cl)cc1	none
Cc1c(C(=O)Nc2nc(-c3ccccn3)cs2)oc2ccccc12	LAP4-GFP MLPCN 220 | LAP4 cherry2 187 | MEP2 cherry2 inactive | RPL19A-GFP pick2 inactive | CIT2 GFP CP2 inactive | AGP1 GFP CP2 inactive | Yeast autofluor inactive | s288c autofl DR inactive | TORC1 bypass gr inactive
Cc1cc(=O)n2nc(-c3ccccc3)sc2n1	none
Clc1cnc(N/N=C/c2cccs2)c(Cl)c1	LAP4-GFP MLPCN 158 | Yeast autofluor inactive
O=S(=O)(c1ccccc1)c1ccc(C(F)(F)F)cn1	none (no result: AGP1-GFP MLPCN) | Yeast autofluor inactive
O=C(Nc1ccc(Cl)cc1Cl)c1cccc(N2C(=O)C=CC2=O)c1	LAP4-GFP MLPCN 184 | Yeast autofluor inactive
O=C(O)c1ccc(/C=C/c2nc3sc4c(c3c(=O)[nH]2)CCC4)cc1	none
Cc1c(Br)c(=O)oc2c(Br)c(O)ccc12	none
CSCCCNC(=S)N(C)CC(=O)Nc1ccc(C)cc1	none
CCOc1cc2c(C#N)c(N(CC)CC)nc(N)c2c(N)n1	LAP4-GFP MLPCN 153.4 | LAP4 cherry2 inactive | MEP2 cherry2 inactive | RPL19A-GFP pick2 inactive | CIT2 GFP CP2 inactive | AGP1 GFP CP2 inactive
CCN1CCN(C(CNS(=O)(=O)c2ccc(F)cc2)c2cccnc2)CC1 (stereo not given)	CIT2 TOR yeast 154 | LAP4 cherry2 inactive | MEP2 cherry2 inactive | RPL19A-GFP pick2 inactive | CIT2 GFP CP2 inactive | AGP1 GFP CP2 inactive

Assay outcomes from PubChem.
